Results taken from the supplement of paper PMC9433436.
± gives the standard deviation of the averaged measurements. Whole data set: some 4,100 sequences, median “relative kcat/Km (krel) vs genomic leader AAAGAU” near 1.7, cut for the highest 2% near 6.5. The full list was thinned out, with the highest values kept by preference.

Target: T1, E. coli RNase P holoenzyme (M1 P RNA + rnpA protein) (UniProt P0A7Y8)
T1 sequence: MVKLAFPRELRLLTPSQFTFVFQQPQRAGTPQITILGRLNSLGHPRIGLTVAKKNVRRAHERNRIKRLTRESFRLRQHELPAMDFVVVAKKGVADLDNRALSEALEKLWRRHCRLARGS
Assay: relative kcat/Km (krel) vs genomic leader AAAGAU (relative (reference leader = 1)); higher = faster RNase P cleavage
Procedure: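 HTS-Kin: a pool of ptRNA-Met (21C construct) with all 4096 combinations of 5' leader nucleotides N(-6) to N(-1) was processed in vitro by E. coli RNase P (P RNA + rnpA/C5 protein) under multiple-turnover conditions at 37 C, pH 8, 17.5 mM MgCl2. Residual substrate was Illumina-sequenced at several fractions reacted, and relative kcat/Km (krel) was computed by internal competition kinetics, calibrated to the genomic leader (AAAGAU = 1). The listed hexamer is the varied N(-6)..N(-1) leader (DNA letters), and it sits between a fixed 5' stem-loop flank (GCAUGCACGAAAGUGCGUGCUAUGAA) and the mature tRNA-Met starting GGCUACGUAGCUCAGUUGG. Two technical replicates are averaged.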

[1] = fraction of substrate reacted: ~9-10% (9.79% repeat 1, 9.1% repeat 2)
[2] = fraction of substrate reacted: ~13-16% (15.68% repeat 1, 13.17% repeat 2)
[3] = fraction of substrate reacted: ~26-29% (28.66% repeat 1, 26.4% repeat 2)

Sequence | relative kcat/Km [1] | relative kcat/Km [2] | relative kcat/Km [3]
GTCGTC | 3.09 ± 1.7 | 2.79 ± 0.12 | 4.02 ± 1.6
GTCCAG | 2.58 ± 1 | 2.9 ± 0.5 | 5.48 ± 2
CCTCCT | 2.08 ± 1.7 | 1.23 ± 0.17 | 1.29 ± 0.79
ACGCAT | 1.58 ± 0.85 | 2.23 ± 0.052 | 3.39 ± 1.3
CTCACC | 2.93 ± 0.11 | 4.4 ± 1.5 | 6.21 ± 2.6
CTCTTT | 3.59 ± 0.8 | 4.98 ± 1.2 | 7.01 ± 3
GGCGCT | 1.32 ± 0.23 | 0.701 ± 0.31 | 1.43 ± 0.38
CGGTCC | – | – | 0.889 ± 0.14
ATGGCA | – | 1.34 ± 1.2 | 1.01 ± 0.3
ATCTGG | 0.825 ± 0.53 | – | 1.46 ± 0.34
ACTAAC | 1.48 ± 0.31 | 1.42 ± 0.44 | 2.32 ± 0.65
CTCTCT | 4.48 ± 1 | 4.84 ± 1.6 | 7.22 ± 3
GTCACC | 3.43 ± 0.98 | 4.83 ± 0.44 | 6.98 ± 2.7
CTTAAG | 1.2 ± 0.59 | 1.63 ± 0.79 | 2.28 ± 0.23
AGTTCG | – | 0.601 ± 0.24 | 1.95 ± 0.2
TTCAAT | 4.1 ± 1.6 | 5.53 ± 0.71 | 9.07 ± 3.9
ACCCCC | 2.28 ± 0.72 | 1.22 ± 0.62 | 3.15 ± 1.3
GTCCCT | 2.62 ± 0.56 | 3.61 ± 0.74 | 5.58 ± 2.5
TCCAGA | 3.25 ± 0.89 | 4.62 ± 0.77 | 7.93 ± 2.3
GTCTGC | 3.58 ± 1.3 | 4.94 ± 1.2 | 7.11 ± 3.3
GACATC | 3.66 ± 0.77 | 3.95 ± 1.1 | 5.9 ± 2.2
CGCCGC | 2.62 ± 0.84 | 3.479 ± 0.016 | 4.99 ± 2
ATCTAT | 3.93 ± 1.4 | 5.38 ± 1 | 7.98 ± 3.7
CTAAAA | 2.15 ± 0.51 | 2.43 ± 0.18 | 2.89 ± 0.88
GTGTCG | – | – | 0.804 ± 0.49
TCATCT | 2.18 ± 1.2 | 2.78 ± 0.36 | 4.09 ± 1

Sequence | relative kcat/Km [1] | relative kcat/Km [2] | relative kcat/Km [3]
CATTTC | 2.59 ± 0.64 | 2.31 ± 0.88 | 4.06 ± 1.9
ATCTAG | 2.49 ± 0.96 | 3.16 ± 1 | 5.72 ± 2.4
TTTTAG | 3.3 ± 2.5 | 2.5 ± 0.78 | 4.51 ± 1.2
CGGGCA | 1.28 ± 0.55 | 0.965 ± 0.75 | 0.825 ± 0.17
TTTCAA | 2.81 ± 1.9 | 2.95 ± 0.37 | 4.9 ± 2.3
GTGCAA | 1.89 ± 1.4 | 1.25 ± 0.53 | 1.32 ± 0.22
GTCTTC | 4.4 ± 1.6 | 5.61 ± 1.7 | 8.18 ± 3.4
TATGCC | 2.71 ± 0.41 | 1.72 ± 0.22 | 2.97 ± 1.5
TAATGG | 0.461 ± 0.18 | – | –
GTGTCT | 0.45 ± 0.21 | 1.24 ± 0.15 | 1.44 ± 0.22
TTTTGT | – | – | 2.01 ± 1.6
CTTGTG | – | – | 0.748 ± 0.26
GACTGC | 3.44 ± 0.14 | 3.38 ± 0.99 | 4.88 ± 1.6
CTCAGG | 1.96 ± 1.2 | 1.21 ± 0.29 | 2.45 ± 0.18
TATACA | 1.36 ± 0.29 | 2.13 ± 0.035 | 3.02 ± 1.8
GACCAC | 2.53 ± 1.4 | 3.51 ± 0.65 | 5.22 ± 1.2
CTGACC | – | 0.599 ± 0.52 | 1.2 ± 0.63
CTCGCA | 4.01 ± 1.4 | 4.94 ± 0.48 | 6.71 ± 2.1
GGAGCT | 1.22 ± 0.62 | 0.705 ± 0.57 | 1.64 ± 0.58
GACAGG | – | – | 1.2 ± 0.042
ATCCAT | 3.89 ± 0.97 | 4.72 ± 1.4 | 7.14 ± 3.2
GTCAGA | 3.33 ± 0.28 | 5.57 ± 1.1 | 9.06 ± 3.4
GTCTCA | 3.83 ± 1.2 | 5.79 ± 0.43 | 7.71 ± 2.8
GACAAC | 3.9 ± 0.94 | 3.84 ± 1.1 | 6.93 ± 3.1
TTCGCG | – | 2.32 ± 0.79 | 3.87 ± 0.24
